Measurements reported in PubChem BioAssay AID1159580 (chemical genetic matrix, 2015).
Where “and” joins values, the source holds several entries; their conditions need not be identical. Identical values can stand only once. Among all 5,500 compounds or so, about 2,000 (36%) were called active. Not shown: some 18% with an inconclusive outcome. Rule as the data show it: active = normalized growth mostly below about 0.91 (no sharp cut-off); inconclusive = no clear call, values can overlap the other calls; inactive = mostly above about 0.92. This is one part of the list.

Assay: chemical genetic growth profiling, strain panel (AID 1159580);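 also: tested at 20 µM; growth read once vehicle control cultures reached saturation at 30 °C; 1 = growth at the plate median or of vehicle wells; lower values mean less growth of the strain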
Settings: S. cerevisiae deletion strains, growth OD

Measured: normalized growth

COC(=O)/C(=C1\OC(=O)C(c2ccccc2)=C1O)c1ccccc1
inactive: locus YAL013W, strain DEP1, stronger effect = lower value 1.01 | locus YAL021C, strain ccr4, stronger effect = lower value 0.979 | locus YAL026C, strain drs2, stronger effect = lower value 0.979 | locus YAL030W, strain snc1, stronger effect = lower value 0.981 | locus YBL061C, strain skt5, stronger effect = lower value 0.977 | locus YBR009C, strain hhf1, stronger effect = lower value 1 | locus YBR021W, strain FUR4, stronger effect = lower value 0.963 | locus YBR023C, strain chs3, stronger effect = lower value 0.976 | locus YBR171W, strain sec66, stronger effect = lower value 0.987 | locus YBR229C, strain ROT2, stronger effect = lower value 0.993 | locus YBR231C, strain swc5, stronger effect = lower value 0.985 | locus YBR279W, strain paf1, stronger effect = lower value 0.984 | locus YCL011C, strain gbp2, stronger effect = lower value 0.979 | locus YCL016C, strain dcc1, stronger effect = lower value 0.981 | locus YCL029C, strain bik1, stronger effect = lower value 0.987 | locus YCL061C, strain MRC1, stronger effect = lower value 0.966 | locus YCL069W, strain vba3, stronger effect = lower value 0.968 | locus YCR088W, strain abp1, stronger effect = lower value 0.962 | locus YDL005C, strain med2, stronger effect = lower value 0.974 | locus YDL035C, strain GPR1, stronger effect = lower value 1 | locus YDL040C, strain nat1, stronger effect = lower value 0.969 | locus YDL074C, strain BRE1, stronger effect = lower value 1.03 | locus YDL101C, strain DUN1, stronger effect = lower value 1.01 | locus YDL134C, strain PPH21, stronger effect = lower value 0.998 | locus YDL185W, strain tfp1, stronger effect = lower value 0.987 | locus YDL192W, strain arf1, stronger effect = lower value 1 | locus YDR001C, strain nth1, stronger effect = lower value 0.958 | locus YDR069C, strain doa4, stronger effect = lower value 1.01 | locus YDR101C, strain arx1, stronger effect = lower value 1 | locus YDR137W, strain rgp1, stronger effect = lower value 0.967 | locus YDR150W, strain NUM1, stronger effect = lower value 0.987 | locus YDR159W, strain sac3, stronger effect = lower value 0.974 | locus YDR162C, strain NBP2, stronger effect = lower value 1.02 | locus YDR195W, strain ref2 0.943 | locus YDR297W, strain sur2, stronger effect = lower value 0.977 | locus YDR318W, strain mcm21, stronger effect = lower value 0.986 | locus YDR334W, strain swr1, stronger effect = lower value 0.971 | locus YDR335W, strain msn5, stronger effect = lower value 0.982 | locus YDR388W, stronger effect = lower value 0.993 | locus YDR392W, strain spt3, stronger effect = lower value 0.972 | locus YDR502C, strain sam2, stronger effect = lower value 1.01 | locus YEL003W, strain gim4, stronger effect = lower value 0.985 | locus YEL037C, strain rad23, stronger effect = lower value 0.973 | locus YEL061C, strain CIN8 (second series), stronger effect = lower value 0.964 | locus YEL061C, strain CIN8, stronger effect = lower value 0.984 | locus YER015W, strain faa2, stronger effect = lower value 0.967 | locus YER016W, strain bim1, stronger effect = lower value 0.984 | locus YER110C, stronger effect = lower value 0.997 | locus YER111C, strain swi4, stronger effect = lower value 0.976 | locus YER155C, strain BEM2 (second series), stronger effect = lower value 1 | locus YER155C, strain BEM2, stronger effect = lower value 0.994 | locus YER167W, strain BCK2, stronger effect = lower value 0.999 | locus YFR010W, strain ubp6, stronger effect = lower value 0.991 | locus YGL078C, strain dbp3, stronger effect = lower value 0.993 | locus YGL086W, strain mad1, stronger effect = lower value 1.01 | locus YGL167C, strain pmr1, stronger effect = lower value 0.951 | locus YGL173C, strain kem1, stronger effect = lower value 0.993 | locus YGL227W, strain vid30, stronger effect = lower value 0.977 | locus YGL240W, strain doc1, stronger effect = lower value 1.02 | locus YGL248W, strain PDE1, stronger effect = lower value 1 | locus YGL253W, strain hxk2, stronger effect = lower value 0.968 | locus YGR078C, strain PAC10, stronger effect = lower value 1.03 | locus YGR135W, strain pre9, stronger effect = lower value 0.995 | locus YGR229C, strain SMI1, stronger effect = lower value 0.98 | locus YGR252W, strain gcn5, stronger effect = lower value 0.984 | locus YHR013C, strain ard1, stronger effect = lower value 0.963 | locus YHR027C, strain rpn1, stronger effect = lower value 0.976 | locus YHR030C, strain SLT2, stronger effect = lower value 0.99 and 0.914 | locus YHR079C, strain IRE1 (second series), stronger effect = lower value 0.991 | locus YHR079C, strain IRE1, stronger effect = lower value 0.912 | locus YHR094C, strain hxt1, stronger effect = lower value 0.989 | locus YHR129C, strain ARP1, stronger effect = lower value 0.989 | locus YHR142W, strain chs7, stronger effect = lower value 0.93 | locus YHR200W, strain rpn10, stronger effect = lower value 0.988 | locus YIL066C, strain RNR3, stronger effect = lower value 1.01 | locus YIL073C, strain SPO22, stronger effect = lower value 1.05 | locus YIL125W, strain kgd1, stronger effect = lower value 0.974 | locus YIR030C, strain dcg1, stronger effect = lower value 0.998 | locus YJL092W, strain hpr5, stronger effect = lower value 0.959 | locus YJL095W, strain BCK1 (second series), stronger effect = lower value 0.973 | locus YJL095W, strain BCK1, stronger effect = lower value 1.05 and 0.936 | locus YJL115W, strain asf1, stronger effect = lower value 0.974 | locus YJL129C, strain trk1, stronger effect = lower value 0.917 | locus YJL134W, strain LCB3, stronger effect = lower value 0.991 | locus YJL154C, strain vps35, stronger effect = lower value 0.957 | locus YJL164C, strain tpk1, stronger effect = lower value 0.986 | locus YJL166W, strain qcr8, stronger effect = lower value 0.993 | locus YJL168C, strain set2, stronger effect = lower value 0.996 | locus YJL187C, strain SWE1 (second series), stronger effect = lower value 1.04
